# From PMC8384837, “Expanding the binding specificity for RNA recognition by a PUF domain”
# Changes are numbered by the printed parent chain.
# Legend:
# Assay in all cases: yeast three-hybrid, YBZ-1, SC-Leu-His + 0.5 mM 3-AT, 4 days
# Settings in all cases: tags: N-Gal4 AD-HA kept; label: inside an RPR1-promoter hybrid RNA with tandem MS2 sites; ssRNA
# PUM1 PUF domain R4-HNA = PUM1 PUF domain R4-HNA (Homo sapiens, UniProt Q14671 828-1176, N971H;H972N;Q975A)
# Summary of the method: (§1)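 Matching RNA elements and Pumilio-1 PUF domain libraries, randomized at the three base-contacting residues of every repeat, were co-expressed from a centromeric plasmid in strain YBZ-1 (LexA–MS2 coat fusion, HIS3 reporter). The repeat regions were PCR-amplified and Illumina-sequenced from cells grown four days on SC-Leu (input) or SC-Leu-His + 0.5 mM 3-AT (selection). The interaction score is the log change in variant frequency from input to selection. It is computed in log2, with a pseudocount of 1 for absent variants.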
# PUM1 PUF domain R4-PHL = PUM1 PUF domain R4-PHL (Homo sapiens, UniProt Q14671 828-1176, N971P;Q975L)
# Summary of the method: as §1
# PUM1 PUF domain R5-RCG = PUM1 PUF domain R5-RCG (Homo sapiens, UniProt Q14671 828-1176, C1007R;R1008C;Q1011G)
# Summary of the method: as §1
# PUM1 PUF domain R5-RMM = PUM1 PUF domain R5-RMM (Homo sapiens, UniProt Q14671 828-1176, C1007R;R1008M;Q1011M)
# Summary of the method: as §1
# PUM1 PUF domain R5-RVC = PUM1 PUF domain R5-RVC (Homo sapiens, UniProt Q14671 828-1176, C1007R;R1008V;Q1011C)
# Summary of the method: as §1
# PUM1 PUF domain R1-RTV = PUM1 PUF domain R1-RTV (Homo sapiens, UniProt Q14671 828-1176, S863R;R864T;Q867V)
# Summary of the method: as §1
# PUM1 PUF domain R3-RAW = PUM1 PUF domain R3-RAW (Homo sapiens, UniProt Q14671 828-1176, C935R;R936A;Q939W)
# Summary of the method: as §1
# PUM1 PUF domain R8-HWD = PUM1 PUF domain R8-HWD (Homo sapiens, UniProt Q14671 828-1176, N1122H;Y1123W;Q1126D)
# Summary of the method: as §1
# PUM1 PUF domain R8-RHS = PUM1 PUF domain R8-RHS (Homo sapiens, UniProt Q14671 828-1176, N1122R;Y1123H;Q1126S)
# Summary of the method: as §1
# PUM1 PUF domain R6-KWT = biological target: T1, PUM1 PUF domain R6-KWT (Homo sapiens, UniProt Q14671 828-1176, N1043K;Y1044W;Q1047T)
# T1 sequence: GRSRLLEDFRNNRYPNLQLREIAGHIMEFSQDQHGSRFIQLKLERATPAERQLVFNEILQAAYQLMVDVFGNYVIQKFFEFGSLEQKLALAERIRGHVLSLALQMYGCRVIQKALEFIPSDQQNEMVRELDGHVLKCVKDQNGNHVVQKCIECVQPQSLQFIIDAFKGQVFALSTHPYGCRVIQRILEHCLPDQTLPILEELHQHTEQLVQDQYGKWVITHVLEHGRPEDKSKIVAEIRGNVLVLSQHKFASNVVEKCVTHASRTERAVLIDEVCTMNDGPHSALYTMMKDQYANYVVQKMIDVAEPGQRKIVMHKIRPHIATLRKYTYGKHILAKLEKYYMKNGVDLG
# Summary of the method: as §1
# PUM1 PUF domain R2-CGI = PUM1 PUF domain R2-CGI (Homo sapiens, UniProt Q14671 828-1176, N899C;Y900G;Q903I)
# Summary of the method: as §1
# PUM1 PUF domain R6-RYL = biological target: T2, PUM1 PUF domain R6-RYL (Homo sapiens, UniProt Q14671 828-1176, N1043R;Q1047L)
# T2 sequence: T1 sequence with K216R, W217Y, T220L
# Summary of the method: as §1
# PUM1 PUF domain R5-PHL = PUM1 PUF domain R5-PHL (Homo sapiens, UniProt Q14671 828-1176, C1007P;R1008H;Q1011L)
# Summary of the method: as §1
# PUM1 PUF domain R6-SFM = biological target: T3, PUM1 PUF domain R6-SFM (Homo sapiens, UniProt Q14671 828-1176, N1043S;Y1044F;Q1047M)
# T3 sequence: T1 sequence with K216S, W217F, T220M
# Summary of the method: as §1
# PUM1 PUF domain R6-GFS = biological target: T4, PUM1 PUF domain R6-GFS (Homo sapiens, UniProt Q14671 828-1176, N1043G;Y1044F;Q1047S)
# T4 sequence: T1 sequence with K216G, W217F, T220S
# Summary of the method: as §1
# PUM1 PUF domain R5-NSC = PUM1 PUF domain R5-NSC (Homo sapiens, UniProt Q14671 828-1176, C1007N;R1008S;Q1011C)
# Summary of the method: as §1
# PUM1 PUF domain R5-KQM = PUM1 PUF domain R5-KQM (Homo sapiens, UniProt Q14671 828-1176, C1007K;R1008Q;Q1011M)
# Summary of the method: as §1
# PUM1 PUF domain R5-KGN = PUM1 PUF domain R5-KGN (Homo sapiens, UniProt Q14671 828-1176, C1007K;R1008G;Q1011N)
# Summary of the method: as §1
# PUM1 PUF domain R2-EPW = PUM1 PUF domain R2-EPW (Homo sapiens, UniProt Q14671 828-1176, N899E;Y900P;Q903W)
# Summary of the method: as §1
# PUM1 PUF domain R7-RVS = PUM1 PUF domain R7-RVS (Homo sapiens, UniProt Q14671 828-1176, S1079R;N1080V;E1083S)
# Summary of the method: as §1
sequence,measurement,setting,value
GGCUAGAACUAGUGGAUCCCCCGGCGCCCGGCGGCUCGAGCCCGGGUAAGUGUACAUAGUCUGCAUGCCGCCGGGCGCCAUGCCUGCAGGUCGACUCUAGAAAACAUG,binding signal,PUM1 PUF domain R4-HNA,2.26 log2 enrichment (interaction score)
same,binding signal,PUM1 PUF domain R4-PHL,3.73 log2 enrichment (interaction score)
GGCUAGAACUAGUGGAUCCCCCGGCGCCCGGCGGCUCGAGCCCGGGUAAGUGUCAAUAGUCUGCAUGCCGCCGGGCGCCAUGCCUGCAGGUCGACUCUAGAAAACAUG,binding signal,PUM1 PUF domain R5-RCG,3 log2 enrichment (interaction score)
same,binding signal,PUM1 PUF domain R5-RMM,2.73 log2 enrichment (interaction score)
same,binding signal,PUM1 PUF domain R5-RVC,2.54 log2 enrichment (interaction score)
GGCUAGAACUAGUGGAUCCCCCGGCGCCCGGCGGCUCGAGCCCGGGUAAGUGUAAAUCGUCUGCAUGCCGCCGGGCGCCAUGCCUGCAGGUCGACUCUAGAAAACAUG,binding signal,PUM1 PUF domain R1-RTV,4.19 log2 enrichment (interaction score)
GGCUAGAACUAGUGGAUCCCCCGGCGCCCGGCGGCUCGAGCCCGGGUAAGUGUAAGUAGUCUGCAUGCCGCCGGGCGCCAUGCCUGCAGGUCGACUCUAGAAAACAUG,binding signal,PUM1 PUF domain R3-RAW,1.15 log2 enrichment (interaction score)
GGCUAGAACUAGUGGAUCCCCCGGCGCCCGGCGGCUCGAGCCCGGGUAAGCGUAAAUAGUCUGCAUGCCGCCGGGCGCCAUGCCUGCAGGUCGACUCUAGAAAACAUG,binding signal,PUM1 PUF domain R8-HWD,4.23 log2 enrichment (interaction score)
same,binding signal,PUM1 PUF domain R8-RHS,4.15 log2 enrichment (interaction score)
GGCUAGAACUAGUGGAUCCCCCGGCGCCCGGCGGCUCGAGCCCGGGUAAGUGCAAAUAGUCUGCAUGCCGCCGGGCGCCAUGCCUGCAGGUCGACUCUAGAAAACAUG,binding signal,PUM1 PUF domain R6-KWT,3.77 log2 enrichment (interaction score)
GGCUAGAACUAGUGGAUCCCCCGGCGCCCGGCGGCUCGAGCCCGGGUAAGUGUAAAUGGUCUGCAUGCCGCCGGGCGCCAUGCCUGCAGGUCGACUCUAGAAAACAUG,binding signal,PUM1 PUF domain R1-RTV,2.39 log2 enrichment (interaction score)
GGCUAGAACUAGUGGAUCCCCCGGCGCCCGGCGGCUCGAGCCCGGGUAAGUGUAAUUAGUCUGCAUGCCGCCGGGCGCCAUGCCUGCAGGUCGACUCUAGAAAACAUG,binding signal,PUM1 PUF domain R3-RAW,4.11 log2 enrichment (interaction score)
GGCUAGAACUAGUGGAUCCCCCGGCGCCCGGCGGCUCGAGCCCGGGUAAGUGUAAAUAGUCUGCAUGCCGCCGGGCGCCAUGCCUGCAGGUCGACUCUAGAAAACAUG,binding signal,PUM1 PUF domain R2-CGI,2.59 log2 enrichment (interaction score)
same,binding signal,PUM1 PUF domain R6-RYL,2.68 log2 enrichment (interaction score)
same,binding signal,PUM1 PUF domain R5-PHL,4.35 log2 enrichment (interaction score)
same,binding signal,PUM1 PUF domain R8-RHS,3.91 log2 enrichment (interaction score)
same,binding signal,PUM1 PUF domain R6-SFM,2.95 log2 enrichment (interaction score)
same,binding signal,PUM1 PUF domain R6-GFS,2.76 log2 enrichment (interaction score)
same,binding signal,PUM1 PUF domain R4-PHL,5.53 log2 enrichment (interaction score)
GGCUAGAACUAGUGGAUCCCCCGGCGCCCGGCGGCUCGAGCCCGGGUAAGUGUUAAUAGUCUGCAUGCCGCCGGGCGCCAUGCCUGCAGGUCGACUCUAGAAAACAUG,binding signal,PUM1 PUF domain R5-RCG,3.29 log2 enrichment (interaction score)
same,binding signal,PUM1 PUF domain R5-NSC,4.07 log2 enrichment (interaction score)
same,binding signal,PUM1 PUF domain R5-PHL,4.46 log2 enrichment (interaction score)
same,binding signal,PUM1 PUF domain R5-KQM,4.71 log2 enrichment (interaction score)
same,binding signal,PUM1 PUF domain R5-KGN,3.75 log2 enrichment (interaction score)
GGCUAGAACUAGUGGAUCCCCCGGCGCCCGGCGGCUCGAGCCCGGGUAAGUGUAUAUAGUCUGCAUGCCGCCGGGCGCCAUGCCUGCAGGUCGACUCUAGAAAACAUG,binding signal,PUM1 PUF domain R4-HNA,4.72 log2 enrichment (interaction score)
same,binding signal,PUM1 PUF domain R4-PHL,5.92 log2 enrichment (interaction score)
GGCUAGAACUAGUGGAUCCCCCGGCGCCCGGCGGCUCGAGCCCGGGUAAGUGUAAAGAGUCUGCAUGCCGCCGGGCGCCAUGCCUGCAGGUCGACUCUAGAAAACAUG,binding signal,PUM1 PUF domain R2-EPW,3.25 log2 enrichment (interaction score)
GGCUAGAACUAGUGGAUCCCCCGGCGCCCGGCGGCUCGAGCCCGGGUAAGUGUAAAUUGUCUGCAUGCCGCCGGGCGCCAUGCCUGCAGGUCGACUCUAGAAAACAUG,binding signal,PUM1 PUF domain R1-RTV,3.33 log2 enrichment (interaction score)
GGCUAGAACUAGUGGAUCCCCCGGCGCCCGGCGGCUCGAGCCCGGGUAAGUUUAAAUAGUCUGCAUGCCGCCGGGCGCCAUGCCUGCAGGUCGACUCUAGAAAACAUG,binding signal,PUM1 PUF domain R7-RVS,3.16 log2 enrichment (interaction score)
